Measurements taken from PubChem BioAssay (NCI).
This is part of a sample that, as a whole, favours compounds with a hit. Of some 83,000 tested, about 20% had one in any assay.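 A percent growth of 40 corresponds to 60% growth inhibition; 0 means no net growth; -100 means all cells died. Active threshold: below 10.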 Unmarked numbers belong to inactive results. Active and inactive are the calls of the source.

Key:
Assay in all cases: NCI-60 one-dose screen, 48 h (100 = growth as untreated, 0 = no growth, -100 = all killed)
Conditions in all cases: 10 µM unless noted
SK-MEL-2 melanoma = test system: SK-MEL-2 melanoma
EKVX NSCLC = test system: EKVX NSCLC
SN12C renal = test system: SN12C renal
UO-31 renal = test system: UO-31 renal
TK-10 renal = test system: TK-10 renal
ACHN renal = test system: ACHN renal
A498 renal = test system: A498 renal
CCRF-CEM leukemia = test system: CCRF-CEM leukemia
MOLT-4 leukemia = test system: MOLT-4 leukemia
SR leukemia = test system: SR leukemia

| SMILES | growth (SK-MEL-2 melanoma) | growth (EKVX NSCLC) | growth (SN12C renal) | growth (UO-31 renal) | growth (TK-10 renal) | growth (ACHN renal) | growth (A498 renal) | growth (CCRF-CEM leukemia) | growth (MOLT-4 leukemia) | growth (SR leukemia) |
| --- | --- | --- | --- | --- | --- | --- | --- | --- | --- | --- |
| COc1cc(C(=O)N2CCN(c3ccccc3OC)CC2)c(NC(=O)c2cnccn2)cc1OCc1ccccc1 | 85.7% | 57.2% | 88.6% | 39% | 102% | 92.5% | 84.9% | -44% (active) | 52.4% | 60.7% |
| COC(=O)c1cc2c3c(cc(O)c2[nH]1)N(C(=O)C1Cc2cc(OC)c(OC)c(OC)c2N1)CC3CCl (stereo not given) | -43% (active) | -31.5% (active) | -88.9% (active) | -97.8% (active) | -89.5% (active) | -56.1% (active) | -42.8% (active) | 5.91% (active) | -11.7% (active) | 8.12% (active) |
| CNc1cccc2c1C(=O)c1cccc(N)c1C2=O | 63.7% | 37.9% | 91% | 62.1% | 25.8% | 72.2% | 65% | 20.5% | 29.4% | 9.01% (active) |
| COc1ccc(-c2cc(-c3nnc(SCC(=O)Nc4ccc(/C(C)=N\O)cc4)o3)c3ccccc3n2)cc1 | 98% | 103% | 104% | 97.7% | 96.4% | 117% | 101% | 97.9% | 106% | 113% |
| O=C(Nc1ccccc1)NS(=O)(=O)c1c[nH]c(=S)[nH]c1=O | 91.5% | 99.6% | 103% | 89.3% | 97.6% | 108% | 112% | 113% | 90.8% | 87.3% |
| O=C(/C(=C/c1ccc([N+](=O)[O-])cc1)SCc1ccc(F)cc1)c1ccc(Cl)cc1 | 88.5% | 57.7% | 56% | 44.8% | 97.2% | 60.7% | 70.9% | 6.19% (active) | 7.7% (active) | 0.0981% (active) |
| COc1ccc2nc(-c3ccc(Cl)cc3)cc(-c3nnc(SC/C(=N/O)c4ccccc4)o3)c2c1 | 61.3% | 72.8% | 17.5% | 89.7% | 75% | 47.5% | 63.5% | 54.1% | 52.5% | 7.97% (active) |
| NCCN1CCNCC1 | 111% | 114% | 92% | 90.7% | 106% | 106% | 92.9% | 97% | 102% | 99.7% |
| O=C1NN(c2ccccc2)C(c2ccc(Cl)cc2)N2CCC[C@H]12 (stereo not given in full) | 107% | 94.8% | 105% | 85.3% | 111% | 106% | 84.5% | 107% | 99.5% | 111% |
| CC(=O)c1cnc(-c2ccccc2)nc1CBr | 98.3% | 79.7% | 51.2% | 44.7% | 79% | 35.3% | 82% | 35.8% | 26% | -20.9% (active) |
| Cn1cc(-c2ccc3c(c2)ncn3-c2ccc(CC(=O)Nc3cc(C(C)(C)C)on3)cc2)cn1 | 23.4% | 20.5% | 13.1% | 3.88% (active) | -8.53% (active) | 6.24% (active) | -47.1% (active) | 57.7% | 27.4% | 18.8% |
| Cc1cccc(NC(=O)c2sc3nc4c(cc3c2N)CN(Cc2ccccc2)CC4)c1C | 30.3% | 44.1% | 43.6% | 51% | 59% | 52.9% | -0.165% (active) | 13.9% | 22.5% | 25.5% |
| CN(C)CCCn1c2c(c3cc(-c4cccc(S(N)(=O)=O)c4)ccc3c1=O)C(=O)c1ccccc1-2 | 124% | 88.6% | 78.3% | 72.9% | 99.5% | 57.2% | 96.4% | 18.8% | 8.99% (active) | -5.99% (active) |
| COc1cc(F)c(-c2nc3c(C)cccc3n2Cc2c(F)cccc2F)c(F)c1 | 93.6% | 87.9% | 92.1% | 72.2% | 90.5% | 101% | 87% | 98.6% | 60.6% | 88.3% |
| CC(C)(C#N)c1cc(F)cc(C(=O)Nc2cc(Nc3ncccc3-c3ncnc4nc[nH]c34)ccc2F)c1 | -12.8% (active) | 59.5% | 56.7% | 12.8% | 49% | 38.5% | -4.87% (active) | 38.9% | 29.2% | 35.5% |
| CC1CCN(CCCCCOc2ccc3oc4ccccc4c(=O)c3c2)CC1 | 102% | 89% | 69.3% | 63.1% | 71.4% | 95.3% | 74.4% | 77.1% | 53.2% | 47.5% |
| CCC[S@](=O)c1ccc2nc(NC(=O)OC)[nH]c2c1 | 99.2% | 95.3% | 100% | 96.8% | 91.7% | 103% | 95.1% | 96.2% | 79.6% | 75.3% |
| Cc1cccc2nc3c(n12)C(=O)C(=O)c1ccccc1-3 | 81.2% | 64.1% | 37.1% | 55.8% | 125% | 69.4% | 81.3% | 91.9% | 81.1% | 88.2% |
| O=C1CCC23OC(C(O)c4ccccc4N12)C1C(Br)=NOC13 (stereo not given) | 108% | 99.7% | 90.7% | 87.2% | 98.5% | 104% | 108% | 103% | 103% | 102% |
| CN(C)CCCn1c2c(c3cc(-c4ccco4)ccc3c1=O)C(=O)c1ccccc1-2 | 117% | 81.4% | 51.9% | 51.6% | 66.3% | 48.5% | 93.7% | 36.2% | 10.9% | -40.2% (active) |
| c1ccc(-c2n(Cc3ccc4ccccc4n3)cc[n+]2Cc2ccc3ccccc3c2)cc1 | -27% (active) | 38.4% | 4.45% (active) | 54.6% | -0.737% (active) | 63.8% | -2.66% (active) | 4.04% (active) | 2.42% (active) | -27.4% (active) |
| COc1ccc(N(C)c2nc(Cl)nc3ccn(C)c23)cc1 | 19.3% | 43.1% | 23% | 45% | 67.7% | 21.9% | -9.23% (active) | 8.02% (active) | 9.94% (active) | 11.3% |
| Cc1ccc(CS/C(=C\c2ccc([N+](=O)[O-])cc2)C(=O)c2ccc(F)cc2)cc1 | 74.5% | 64% | 45.9% | 46.7% | 91.7% | 60.1% | 89.4% | 5.04% (active) | 3.17% (active) | 0.11% (active) |
| COc1cc(N=Nc2cc(S(=O)(=O)O)cc3cc(S(=O)(=O)O)cc(O)c23)c(C)cc1N=Nc1c(S(=O)(=O)O)cc2cc(Nc3ccccc3)ccc2c1O | 103% | 107% | 103% | 81.3% | 91.1% | 108% | 108% | 100% | 86.8% | 76.5% |
| CN(CCC#N)C(=O)Nc1ccccc1 | 98.7% | 105% | 111% | 87.3% | 84.1% | 110% | 90.4% | 111% | 99.7% | 96.5% |
| COc1cc([C@H](C)c2ccc3ccccc3c2)cc(OC)c1OC | 28.3% | 30.9% | 48.3% | 42.1% | 61.4% | 35.1% | 12.7% | 16% | 13.5% | 23.5% |
